Measurements reported in PubChem BioAssay AID624267 (The Scripps Research Institute Molecular Screening Center, 2012).
Screen size: about 360,000 compounds; about 1,400 (0.39%) were called active. Cut-off read from the data, not from the text of the source: active = inhibition above about 21%; inactive = the rest. Only a selection was taken, and actives are over-represented in it overall.

Target: Receptor-interacting serine/threonine-protein kinase 2 (Homo sapiens) (UniProt O43353)
Experiment: inhibitors of RIPK2 association with NOD2 – fluorescence, CHO cells, BLA complementation, primary screen (AID 624267);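 note: 0% = vehicle only and 100% = reference blocker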
Settings: CHO BLA complementation NOD2-RIPK2, CCF4 ratio; at 4.98 µM; active compounds read high

Receptor-interacting serine/threonine-protein kinase 2 (Homo sapiens), sequence (O43353 whole entry, looked up): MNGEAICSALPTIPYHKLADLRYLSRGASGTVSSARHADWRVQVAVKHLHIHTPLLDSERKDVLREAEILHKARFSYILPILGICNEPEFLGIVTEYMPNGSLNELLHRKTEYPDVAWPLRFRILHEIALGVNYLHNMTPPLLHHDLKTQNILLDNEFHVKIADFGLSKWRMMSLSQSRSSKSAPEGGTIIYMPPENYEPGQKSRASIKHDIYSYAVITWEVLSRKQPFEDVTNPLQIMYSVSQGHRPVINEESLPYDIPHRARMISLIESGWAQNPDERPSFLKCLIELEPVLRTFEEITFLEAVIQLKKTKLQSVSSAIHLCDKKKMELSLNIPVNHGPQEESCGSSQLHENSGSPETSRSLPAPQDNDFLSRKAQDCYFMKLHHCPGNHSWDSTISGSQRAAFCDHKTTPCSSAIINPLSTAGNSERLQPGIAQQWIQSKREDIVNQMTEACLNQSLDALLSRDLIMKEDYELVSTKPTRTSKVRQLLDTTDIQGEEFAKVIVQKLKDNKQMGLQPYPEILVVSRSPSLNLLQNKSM

Structure (SMILES)	inhibition
Cc1ccccc1C(=O)NCC(c1ccco1)N1CCc2ccccc21 (centres undefined)	7.15% (inactive)
COc1cc(C)c(C(C)C)cc1S(=O)(=O)n1ccnc1	-1.8% (inactive)
CCc1cccc(C)c1NS(=O)(=O)c1c(C)nc2sccn2c1=O	6.35% (inactive)
CC(C)(C)C(=O)/C(C#N)=C/c1ccc(O)cc1	-19.2% (inactive)
O=C(Nc1ccc(OCCO)cc1)c1csc([C@H]2C[C@H](O)[C@@H](CO)O2)n1	-10.7% (inactive)
CCN(C(=O)COC(=O)C1CCN(S(=O)(=O)c2ccc(C)c(C)c2)CC1)C1CCS(=O)(=O)C1 (centres undefined)	-0.71% (inactive)
CN1CCN(/N=C/c2ccc(C#N)cc2)CC1	-13.1% (inactive)
CC1=C(C(=O)OC2CCCCC2)C(c2cccnc2)n2ncnc2N1 (centres undefined)	7.46% (inactive)
O=C(CCNc1n[nH]c(=O)[nH]c1=O)N/N=C\c1ccc(Br)cc1	-5.19% (inactive)
COc1ccc(-c2nc3cnccn3c2NC(C)(C)CC(C)(C)C)cc1O	7.55% (inactive)
CCCCCNC(=O)C(c1ccc(OC)cc1)n1c(=O)c(-c2ccccc2)nc2ccccc21 (centres undefined)	-13.6% (inactive)
CC(C)CC(=O)N=C1SC2CS(=O)(=O)CC2N1CCc1ccccc1 (centres undefined)	-9.18% (inactive)
Cc1ccc(CS(=O)(=O)CCC(=O)NCc2ccc(F)cc2)cc1	10.2% (inactive)
Cc1ccc(NS(=O)(=O)c2ccc(C(=O)NCCCN3CCOCC3)cc2)cc1	-3.35% (inactive)
O=C1C(=O)N(c2ccccc2)c2ccccc21	9.77% (inactive)
O=[N+]([O-])/C=C/c1ccc2c(ccn2Cc2ccccc2)c1	87.9% (active)
O=C(/C=C(O)/C=C/c1ccc(O)cc1)/C=C/c1ccc(O)cc1	56.9% (active)
Cc1c(-c2ccccc2)cn2c1-c1ccc(C)n1CC2	-12.5% (inactive)
COc1ccc(C[C@H]2CN3C(=NC[C@H]3C)N2CCNC(=O)CCC2CCCCC2)cc1	-3.4% (inactive)
COc1ccc(CCNC(=O)CCc2cn(C)c3ccccc23)c(OC)c1	3.29% (inactive)
CC(=O)Nc1ccc(C=Cc2ccc([N+](=O)[O-])cc2)cc1	23.5% (active)
CN1CCN(/N=C2/C(=O)Nc3ccc([N+](=O)[O-])cc32)CC1	1.73% (inactive)
C/C(=N\NS(=O)(=O)c1ccc(Cl)cc1)c1ccc(NC(=O)c2ccco2)cc1	7.02% (inactive)
Cc1ccccc1OCCOc1ccc([N+](=O)[O-])cc1/C=N/n1cnnc1	7.18% (inactive)
Cc1ccnc(NC(=O)CCC(=O)N(CC(=O)NCCc2ccccc2)Cc2cccs2)c1	0.75% (inactive)
CC(=O)Oc1ccc(C)cc1N1C(=O)c2ccc(C(=O)O)cc2C1=O	-5.17% (inactive)
C=CCn1c(-c2ccccc2OCC)n[nH]c1=S	0.62% (inactive)

Structure (SMILES)	inhibition
COc1ccc(C2CC(c3cccs3)=NN2c2nc(C)c(C(C)=O)s2)cc1OC (centres undefined)	6.76% (inactive)
CC(C)(C)OC(=O)N1CCC(NC(=O)c2[nH]cnc2C(=O)N[C@@H](Cc2ccccc2)C(=O)OCc2ccccc2)CC1	30.1% (active)
COc1ccc(C2=CC(c3cccc(OC)c3)n3nnnc3N2)cc1 (centres undefined)	26.8% (active)
O=C(Cc1ccccc1)Nc1c(Cl)ccc2nsnc12	-10.4% (inactive)
CCOC(=O)C1=C(C)N(C[C@@H]2CC[C@@H](Cc3ccc(-c4ccccc4)cc3)O2)C(=O)NC1c1ccc([N+](=O)[O-])cc1 (some centres undefined)	22.2% (active)
CNC(=O)n1ccc(C(=O)N2CCCCC2)n1	1.22% (inactive)
COC(=O)c1ccccc1N=NNc1ccc([N+](=O)[O-])cc1	2.92% (inactive)
CC(NC(=O)c1ccc(S(=O)(=O)Nc2ccccc2)cc1)c1ccc(S(N)(=O)=O)cc1 (centres undefined)	3.07% (inactive)
CC(C)(C)c1nnc(NC(=O)C2c3ccccc3Oc3ccccc32)s1	13.8% (inactive)
COc1ccc(NC(=O)C(c2ccncc2)n2c(=O)c(-c3cc4ccccc4[nH]3)nc3ccccc32)cc1 (centres undefined)	37.2% (active)
O=C(CS(=O)(=O)Cc1ccccc1)Nc1cccnc1	-7.99% (inactive)
C/C(CC(C)C)=N\Oc1nc(C)cc(C)n1	-7.31% (inactive)
O=C1c2cccc3c([N+](=O)[O-])ccc(c23)C(=O)N1CC1CCCO1 (centres undefined)	80.1% (active)
COc1ccc2c(c1OC)C(=O)OC2Nc1nc(-c2ccccc2)cs1 (centres undefined)	21.7% (active)
CCOc1ccccc1NC(=O)CCS(=O)(=O)c1cccc2nsnc12	5.35% (inactive)
O=C(CN1C(=O)NC2(CCCCCC2)C1=O)NCc1cccs1	5.08% (inactive)
O=C(O)/C=C/C(=O)NNc1ccc([N+](=O)[O-])cc1	-11.2% (inactive)
Cc1cccc(N2Cc3ccccc3C2=NC(=O)c2ccc(Cl)nc2)c1	1.35% (inactive)
COC(=O)Cc1cc(=O)oc2c(C)c(O)ccc12	33.2% (active)
COc1ccc(C)cc1NC(=O)CCS(=O)(=O)c1cccc2nonc12	4.16% (inactive)
Cc1ccc(C(=O)Nc2c(-c3ccccc3)[nH][nH]c2=O)cc1	-2.83% (inactive)
O=C(CN1C(=O)NC2(CCOc3ccccc32)C1=O)Nc1cccc([N+](=O)[O-])c1 (centres undefined)	5.36% (inactive)
O=C1C(C=NCC2CCCO2)=C(O)c2ccccc21 (centres undefined)	-5.23% (inactive)
COc1ccc(CN2CCCCC2C)cc1OC (centres undefined)	-10.3% (inactive)
O=C(Nc1ccccc1Cl)/C(Cl)=C(\Cl)S(=O)c1ccccc1 (centres undefined)	70.5% (active)
COc1ccc(OC)c(C(C)NC(=S)Nc2ccc(S(=O)(=O)Nc3ncccn3)cc2)c1 (centres undefined)	2.38% (inactive)
NS(=O)(=O)c1cccc(NC(=O)COC(=O)c2cc([N+](=O)[O-])ccc2N2CCCC2)c1	-11.1% (inactive)
